Measured values reported in the supplement of paper PMC10849652.
The full data set covers some 7,900 targets. This sample favours those with a hit. About 0.6% of all pairs of compound and target were hits.

The targets below were run with NC(=O)c1cnc(N[C@@H]2CCCC[C@@H]2N)nc1Nc1cccc(-n2nccn2)c1 (assay: log2 fold change, soluble protein after heating vs DMSO (PISA); higher = thermal stabilisation; K562 cells, 10 uM, 30 min; active = over 0.2 and 3.5 SD of the protein, either way, in both replicates (recomputed)).
Summary of the method: (§1)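 K562 cells at 2×10^6 cells/mL were given 10 μM compound for 30 min. Aliquots then went through 3 min of heating across 48°C-58°C, were pooled, and were extracted in PBS with 0.5% NP-40 at 4°C, and the supernatant after 21,000xg for 90 min was quantified by TMTpro 16plex LC-MS/MS with channel sums equalised. Thermal stability relative to control samples, from duplicates, is given as log2 fold change.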

Sequence of UniProt P01130 (P01130 whole entry, looked up): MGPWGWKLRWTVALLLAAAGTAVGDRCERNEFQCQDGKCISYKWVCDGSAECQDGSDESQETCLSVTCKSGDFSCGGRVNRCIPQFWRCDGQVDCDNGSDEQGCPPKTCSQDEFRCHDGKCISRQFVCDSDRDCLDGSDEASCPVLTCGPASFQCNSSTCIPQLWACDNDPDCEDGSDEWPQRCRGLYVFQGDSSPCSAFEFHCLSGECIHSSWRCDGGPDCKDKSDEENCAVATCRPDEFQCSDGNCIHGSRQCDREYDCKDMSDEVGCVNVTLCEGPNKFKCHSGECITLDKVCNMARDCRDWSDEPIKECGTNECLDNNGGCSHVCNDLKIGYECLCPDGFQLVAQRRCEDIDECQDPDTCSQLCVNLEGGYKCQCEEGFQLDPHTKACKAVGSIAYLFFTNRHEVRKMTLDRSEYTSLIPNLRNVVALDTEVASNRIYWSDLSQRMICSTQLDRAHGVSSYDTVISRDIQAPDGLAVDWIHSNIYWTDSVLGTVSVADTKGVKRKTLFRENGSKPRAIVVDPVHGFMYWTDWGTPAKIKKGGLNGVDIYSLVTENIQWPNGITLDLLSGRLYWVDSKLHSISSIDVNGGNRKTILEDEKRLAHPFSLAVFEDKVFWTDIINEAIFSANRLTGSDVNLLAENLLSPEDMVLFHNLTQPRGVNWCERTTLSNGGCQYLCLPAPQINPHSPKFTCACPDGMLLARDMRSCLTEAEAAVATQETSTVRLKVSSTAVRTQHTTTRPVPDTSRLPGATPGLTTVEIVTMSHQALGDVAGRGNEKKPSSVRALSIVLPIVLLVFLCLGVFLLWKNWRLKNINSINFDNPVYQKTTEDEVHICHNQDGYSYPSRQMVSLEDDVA
Sequence of UniProt Q9H1B7 (Q9H1B7 whole entry, looked up): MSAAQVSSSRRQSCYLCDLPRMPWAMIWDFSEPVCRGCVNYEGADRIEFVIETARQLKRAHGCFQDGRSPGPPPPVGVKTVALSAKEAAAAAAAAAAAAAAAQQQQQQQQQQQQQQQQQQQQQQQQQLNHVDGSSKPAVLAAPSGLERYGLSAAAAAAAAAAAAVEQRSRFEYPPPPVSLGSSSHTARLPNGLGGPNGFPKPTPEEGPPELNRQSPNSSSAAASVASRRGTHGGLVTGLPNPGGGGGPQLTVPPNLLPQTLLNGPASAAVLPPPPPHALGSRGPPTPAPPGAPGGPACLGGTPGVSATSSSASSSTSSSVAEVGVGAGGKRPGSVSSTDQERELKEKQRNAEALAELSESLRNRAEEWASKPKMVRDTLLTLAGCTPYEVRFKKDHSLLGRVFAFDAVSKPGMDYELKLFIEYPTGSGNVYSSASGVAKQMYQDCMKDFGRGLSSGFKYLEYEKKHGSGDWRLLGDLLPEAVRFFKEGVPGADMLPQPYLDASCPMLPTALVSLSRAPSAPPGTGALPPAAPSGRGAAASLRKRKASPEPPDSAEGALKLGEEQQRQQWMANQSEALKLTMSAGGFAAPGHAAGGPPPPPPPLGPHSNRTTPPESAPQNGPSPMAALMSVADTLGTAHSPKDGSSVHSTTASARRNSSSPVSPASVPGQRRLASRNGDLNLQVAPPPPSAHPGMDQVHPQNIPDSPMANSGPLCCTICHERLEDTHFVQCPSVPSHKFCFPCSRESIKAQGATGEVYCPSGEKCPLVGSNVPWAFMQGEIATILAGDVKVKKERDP
Sequence of UniProt Q9UGP4 (Q9UGP4 whole entry, looked up): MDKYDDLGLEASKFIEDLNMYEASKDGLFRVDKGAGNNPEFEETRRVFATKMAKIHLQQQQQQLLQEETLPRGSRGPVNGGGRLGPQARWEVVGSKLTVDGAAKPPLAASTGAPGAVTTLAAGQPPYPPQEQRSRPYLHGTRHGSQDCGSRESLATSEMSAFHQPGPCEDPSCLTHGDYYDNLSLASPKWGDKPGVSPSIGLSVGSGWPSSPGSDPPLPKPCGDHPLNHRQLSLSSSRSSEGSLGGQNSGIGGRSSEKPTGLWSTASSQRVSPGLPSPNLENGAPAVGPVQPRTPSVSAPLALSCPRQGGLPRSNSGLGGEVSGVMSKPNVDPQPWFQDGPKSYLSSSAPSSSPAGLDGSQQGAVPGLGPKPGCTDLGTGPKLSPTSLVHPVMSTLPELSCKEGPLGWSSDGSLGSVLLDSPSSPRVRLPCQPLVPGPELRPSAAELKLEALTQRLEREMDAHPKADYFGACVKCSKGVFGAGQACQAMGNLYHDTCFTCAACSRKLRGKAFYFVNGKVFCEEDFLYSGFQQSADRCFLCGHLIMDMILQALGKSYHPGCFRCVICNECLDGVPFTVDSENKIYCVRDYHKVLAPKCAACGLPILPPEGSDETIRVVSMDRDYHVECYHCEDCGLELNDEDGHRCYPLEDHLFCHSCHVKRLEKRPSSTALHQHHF
Sequence of UniProt Q7LBC6 (Q7LBC6 whole entry, looked up): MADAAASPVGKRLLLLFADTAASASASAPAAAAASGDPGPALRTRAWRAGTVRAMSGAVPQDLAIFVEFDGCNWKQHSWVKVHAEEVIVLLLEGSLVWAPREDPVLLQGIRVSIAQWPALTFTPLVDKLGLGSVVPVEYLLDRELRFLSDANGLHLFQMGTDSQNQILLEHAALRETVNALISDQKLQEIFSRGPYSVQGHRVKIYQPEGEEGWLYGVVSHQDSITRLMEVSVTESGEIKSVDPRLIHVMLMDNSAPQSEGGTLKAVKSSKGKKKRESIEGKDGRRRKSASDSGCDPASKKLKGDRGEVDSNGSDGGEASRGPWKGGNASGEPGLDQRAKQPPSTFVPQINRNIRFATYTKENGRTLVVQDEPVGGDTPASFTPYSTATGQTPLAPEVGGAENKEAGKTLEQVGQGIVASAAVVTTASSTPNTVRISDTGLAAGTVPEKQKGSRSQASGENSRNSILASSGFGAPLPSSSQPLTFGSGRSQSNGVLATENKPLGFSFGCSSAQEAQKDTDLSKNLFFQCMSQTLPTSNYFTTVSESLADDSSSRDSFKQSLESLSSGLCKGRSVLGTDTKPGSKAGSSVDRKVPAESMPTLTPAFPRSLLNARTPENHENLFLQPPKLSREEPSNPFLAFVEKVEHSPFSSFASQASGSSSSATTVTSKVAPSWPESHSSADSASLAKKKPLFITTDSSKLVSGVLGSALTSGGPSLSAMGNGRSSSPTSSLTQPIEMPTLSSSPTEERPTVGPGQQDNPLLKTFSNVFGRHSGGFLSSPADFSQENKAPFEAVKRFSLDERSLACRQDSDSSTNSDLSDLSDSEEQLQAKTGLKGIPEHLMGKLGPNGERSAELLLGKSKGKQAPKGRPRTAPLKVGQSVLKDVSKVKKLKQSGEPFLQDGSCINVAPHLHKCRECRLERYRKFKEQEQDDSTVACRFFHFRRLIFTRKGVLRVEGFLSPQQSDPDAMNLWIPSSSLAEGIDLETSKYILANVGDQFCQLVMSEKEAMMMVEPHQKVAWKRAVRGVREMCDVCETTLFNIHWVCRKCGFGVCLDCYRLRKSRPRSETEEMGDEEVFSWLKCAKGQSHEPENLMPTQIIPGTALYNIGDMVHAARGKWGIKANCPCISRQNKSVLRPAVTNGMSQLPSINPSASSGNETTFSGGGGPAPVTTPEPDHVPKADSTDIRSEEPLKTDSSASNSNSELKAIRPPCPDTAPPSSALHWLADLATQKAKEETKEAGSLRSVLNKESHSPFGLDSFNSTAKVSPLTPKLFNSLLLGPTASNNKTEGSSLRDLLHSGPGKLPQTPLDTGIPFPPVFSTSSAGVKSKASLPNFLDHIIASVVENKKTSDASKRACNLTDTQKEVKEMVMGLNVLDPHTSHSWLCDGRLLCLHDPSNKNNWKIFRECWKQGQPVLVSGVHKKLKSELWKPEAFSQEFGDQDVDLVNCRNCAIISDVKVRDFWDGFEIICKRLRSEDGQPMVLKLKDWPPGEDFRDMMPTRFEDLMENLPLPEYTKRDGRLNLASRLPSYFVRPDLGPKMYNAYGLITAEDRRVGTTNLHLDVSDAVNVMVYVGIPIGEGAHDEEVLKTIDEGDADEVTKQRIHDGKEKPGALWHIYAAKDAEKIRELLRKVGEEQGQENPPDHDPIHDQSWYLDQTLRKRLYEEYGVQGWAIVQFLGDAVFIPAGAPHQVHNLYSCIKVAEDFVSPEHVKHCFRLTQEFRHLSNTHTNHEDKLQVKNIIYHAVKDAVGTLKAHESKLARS
Sequence of UniProt Q07820 (Q07820 whole entry, looked up): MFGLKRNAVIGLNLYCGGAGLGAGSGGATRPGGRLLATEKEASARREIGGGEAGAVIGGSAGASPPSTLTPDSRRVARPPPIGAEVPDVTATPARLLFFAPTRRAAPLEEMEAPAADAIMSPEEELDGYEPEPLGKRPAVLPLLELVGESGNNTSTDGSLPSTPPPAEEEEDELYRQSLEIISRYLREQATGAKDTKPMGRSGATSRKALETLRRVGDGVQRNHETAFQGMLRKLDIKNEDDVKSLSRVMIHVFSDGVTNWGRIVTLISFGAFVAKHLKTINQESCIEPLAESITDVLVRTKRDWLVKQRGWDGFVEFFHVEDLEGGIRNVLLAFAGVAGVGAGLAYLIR
Sequence of UniProt Q4G0J3 (Q4G0J3 whole entry, looked up): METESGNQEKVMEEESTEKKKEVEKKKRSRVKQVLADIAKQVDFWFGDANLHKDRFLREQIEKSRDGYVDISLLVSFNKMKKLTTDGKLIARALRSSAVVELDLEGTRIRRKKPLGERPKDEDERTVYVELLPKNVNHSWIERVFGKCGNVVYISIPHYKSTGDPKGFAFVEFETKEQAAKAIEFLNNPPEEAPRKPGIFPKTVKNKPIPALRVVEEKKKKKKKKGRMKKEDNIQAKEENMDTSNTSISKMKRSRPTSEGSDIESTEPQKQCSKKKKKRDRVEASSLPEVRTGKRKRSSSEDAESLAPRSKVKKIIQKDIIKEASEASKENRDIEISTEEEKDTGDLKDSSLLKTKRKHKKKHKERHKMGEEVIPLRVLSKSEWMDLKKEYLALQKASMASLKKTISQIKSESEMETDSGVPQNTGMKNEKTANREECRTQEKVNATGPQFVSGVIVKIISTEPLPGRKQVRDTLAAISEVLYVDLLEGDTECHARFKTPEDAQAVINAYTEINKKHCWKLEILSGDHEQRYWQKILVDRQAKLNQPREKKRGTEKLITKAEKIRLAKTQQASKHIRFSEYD

log2 fold change, inactive:
LUC7L2 (UniProt Q9Y383) -0.025
ILF3 isoform 7 (UniProt Q12906) 0.055
MAGOHB (UniProt Q96A72) 0.177
KDM5D isoform 3 (UniProt Q9BY66) -0.012
LIMD1 (UniProt Q9UGP4) 0.005
MED1 (UniProt Q15648) -0.064
MCL1 (UniProt Q07820) -0.33
LIMA1 isoform 4 (UniProt Q9UHB6) -0.045
LMBRD1 (UniProt Q9NUN5) 0.046
KIF13A (UniProt Q9H1H9) -0.008
MARCKSL1 (UniProt P49006) 0.028
LARP4 isoform 4 (UniProt Q71RC2) -0.094
KIF21A isoform 4 (UniProt Q7Z4S6) 0.055
LEMD3 (UniProt Q9Y2U8) -0.029
MAP3K7 (UniProt O43318) 0.033
MAPKAPK3 (UniProt Q16644) -0.024
MAPK14 isoform 2 (UniProt Q16539) 0.028
ITIH4 (UniProt Q14624) -0.041
MAGEA9 (UniProt P43362) -0.027
IMMT isoform 4 (UniProt Q16891) -0.083
MEPCE (UniProt Q7L2J0) -0.152
LSS (UniProt P48449) 0.108
LONP2 (UniProt Q86WA8) 0.024
KDM3B (UniProt Q7LBC6) -0.033
LARP4B (UniProt Q92615) -0.042
LDLR (UniProt P01130) 0.093
IRF2BPL (UniProt Q9H1B7) 0.011
LTN1 isoform 3 (UniProt O94822) -0.079
LARP7 isoform 3 (UniProt Q4G0J3) -0.116
LNPK (UniProt Q9C0E8) 0.01
MAP2K3 isoform 3 (UniProt P46734) -0.018
MICU2 (UniProt Q8IYU8) -0.075
MGST3 (UniProt O14880) -0.07
KSR1 (UniProt Q8IVT5) -0.049
IWS1 (UniProt Q96ST2) 0.034
MFN1 (UniProt Q8IWA4) -0.171
MARK3 (UniProt P27448) -0.181
MDC1 (UniProt Q14676) -0.075
MAP4 (UniProt E7EVA0) 0.165

Each target was assayed with NC1(c2ccc(-c3nc4ccn5c(=O)[nH]nc5c4cc3-c3ccccc3)cc2)CCC1 in the same assay as above.
Summary of the method: as §1

log2 fold change, inactive:
LUC7L2 (UniProt Q9Y383) 0.09
ILF3 isoform 7 (UniProt Q12906) 0.17
MAGOHB (UniProt Q96A72) -0.039
KDM5D isoform 3 (UniProt Q9BY66) -0.134
LIMD1 (UniProt Q9UGP4) 0.004
MED1 (UniProt Q15648) 0.002
MCL1 (UniProt Q07820) -0.093
LIMA1 isoform 4 (UniProt Q9UHB6) 0.081
LMBRD1 (UniProt Q9NUN5) -0.243
KIF13A (UniProt Q9H1H9) -0.078
MARCKSL1 (UniProt P49006) -0.01
LARP4 isoform 4 (UniProt Q71RC2) 0.084
KIF21A isoform 4 (UniProt Q7Z4S6) -0.049
LEMD3 (UniProt Q9Y2U8) -0.142
MAP3K7 (UniProt O43318) -0.141
MAPKAPK3 (UniProt Q16644) -0.125
MAPK14 isoform 2 (UniProt Q16539) -0.192
ITIH4 (UniProt Q14624) -0.136
MAGEA9 (UniProt P43362) -0.243
IMMT isoform 4 (UniProt Q16891) -0.132
MEPCE (UniProt Q7L2J0) -0.127
LSS (UniProt P48449) 0.142
LONP2 (UniProt Q86WA8) -0.279
KDM3B (UniProt Q7LBC6) -0.114
LARP4B (UniProt Q92615) 0.048
LDLR (UniProt P01130) 0.008
IRF2BPL (UniProt Q9H1B7) 0.013
LTN1 isoform 3 (UniProt O94822) -0.125
LARP7 isoform 3 (UniProt Q4G0J3) -0.129
LNPK (UniProt Q9C0E8) 0.009
MAP2K3 isoform 3 (UniProt P46734) -0.14
MICU2 (UniProt Q8IYU8) -0.121
MGST3 (UniProt O14880) 0.076
KSR1 (UniProt Q8IVT5) 0.236
IWS1 (UniProt Q96ST2) -0.028
MFN1 (UniProt Q8IWA4) -0.01
MARK3 (UniProt P27448) -0.006
MDC1 (UniProt Q14676) -0.054
MAP4 (UniProt E7EVA0) 0.144
